Results reported in PubChem BioAssay (NCATS).
Records with an inconclusive call do not appear. Calls of active or inactive are those of the source. Unless noted, calls come from the whole dose curve; as a rule, active = well fitted curve in the direction sought with a large enough effect; inconclusive = small, poorly fitted or top-dose-only effect, or another doubt; inactive = no such curve, though single readings can be large; an effect the other way counts as inactive or inconclusive.

How the values were obtained:
[1] = target: Lysosomal acid glucosylceramidase (Homo sapiens) (UniProt P04062); assay: Glucocerebrosidase-p2 (AID 348; in the data active = potency below about 10 µM; note: potency is the fitted concentration of half-maximal effect); details: purified GBA, blue fluorogenic substrate, 40 min
Summary of the method: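 Normal human glucocerebrosidase (0.2 nM) with blue fluorogenic substrate (80 uM final) in citrate/phosphate pH 5.9 with 10mM sodium taurocholate, 0.01% tween-20; 40 min RT, NaOH/glycine stop; fluorescence Ex 365/Em 440; AC50 from a titration from 0.6 nM upwards.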

[2] = AP1 Signaling Pathway (AID 357; active = well fitted curve in either direction with a large enough effect, not every such curve was filed as active;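 note: ME-180 reporter cells stimulated with EGF at its EC50 level; % is set by controls: 0 for no effect and ±100 for the full control effect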); details: ME-180 AP-1-bla reporter, EGF-induced, beta-lactamase ratio, 5 h; at 7.69 µM (top of the series) unless noted
Summary of the method: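 In this screen, ME-180 cells in Opti-MEM with 0.5% dialyzed FBS received EC50 EGF and compound titrations for 5 h. AP-1 reporter beta-lactamase was detected via CCF4 ratio, giving AC50 for positive and negative modulators.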

[3] = NFAT Signaling Pathway (AID 444; active = well fitted curve in either direction with a large enough effect, not every such curve was filed as active;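 note: carbachol stimulus at about its EC50 of 1 µM final; % is set by controls: 0 for no effect and ±100 for the full control effect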); details: Jurkat NFAT-bla M1, carbachol, beta-lactamase ratio, 5 h; at 7.69 µM (top of the series) unless noted
Summary of the method: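 Read-out: CCF4 FRET ratio (460 nm/530 nm) after 1 h RT dye loading, used for %activity and AC50 from titration series. Cells: Jurkat NFAT-β-lactamase/M1 line, treated with compound plus 1 uM carbachol for 5 h, 37 °C.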

[4] = Stat Signaling Pathway (AID 446; active = well fitted curve in either direction with a large enough effect, not every such curve was filed as active;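 note: ME-180 cervical cancer cells given 40 pM IL-6 alongside compound; SIE-controlled beta-lactamase reporter measured as 460/530 nm FRET emission ratio; % is set by controls: 0 for no effect and ±100 for the full control effect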); details: ME-180 (cervical carcinoma) SIE beta-lactamase reporter, IL-6 stimulated, 5 h; at 7.69 µM (top of the series) unless noted
Summary of the method: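 Emission at 460 and 530 nm (excitation 405 nm) reports SIE-controlled beta-lactamase in ME-180 cells. Cells received compound with 40 pM IL-6 for 5 hrs at 37 C; data scaled between 300 pM IL-6 and 125 nM JAK-inhibitor controls.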

[5] = target: Glucocorticoid receptor (Homo sapiens) (UniProt P04150); assay: GR-GFP Redistribution (AID 450;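 active = compounds whose dose series gives a full or clear partial fitted curve of increased nuclear translocation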; note: potency is the fitted concentration of half-maximal effect); details: U2OS GR-GFP nuclear translocation, laser cytometry, 2 h
[6] = target: Glucocorticoid receptor (Homo sapiens) (UniProt P04150); assay: GR-EFC Redistribution (AID 451; calls by dose curve; note: potency is the fitted concentration of half-maximal effect); details: CHO-K1 GR-EFC translocation, beta-gal luminescence, 2 h
Summary of the method: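 Translocation of GR-ED fusion to nuclear EA restores b-gal, read by luminescence after 1 h room-temperature detection. Engineered CHO-K1 biosensor cells, 1,000/well, exposed 2 h at 37 C to titrations up to 46 uM final.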

[7] = target: Mitogen-activated protein kinase 10 (Mus musculus) (UniProt Q61831); assay: JNK3 AlphaScreen Assay (AID 530; active = well fitted curve in either direction with a large enough effect, not every such curve was filed as active;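 note: kinase came from lysate of stimulated human HepG2 cells; signal reports phosphorylation of biotinylated GST-cJun 1-79 at Ser73 with 10 µM ATP; % is set by controls: 0 for no effect and ±100 for the full control effect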); details: JNK3 lysate, c-Jun phosphorylation; series mostly up to 57.1 µM
Summary of the method: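 Kinase buffer: 20 mM Tris-HCl pH 7.6, 10 mM MgCl2, 1 mM DTT, 0.1 mM Na3VO4, 0.01% Tween-20; ATP 10 uM. Substrate biotin-GST-cJun(1-79), enzyme from activated HepG2 lysates. Detection by Ser73 phospho-antibody AlphaScreen.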

[8] = target: 3',5'-cyclic-AMP phosphodiesterase 4B (Homo sapiens) (UniProt Q07343); assay: qHTS Assay for Inhibitors of PDE-IV (AID 607; active = well fitted activation curve with a large enough effect in the main read-out, with a control signal flat, not every such curve was filed as active; note: % of control where 0% means no effect); details: HEK293 ACTOne CNG channel cells, membrane potential fluorescence; series mostly up to 22.9 µM
Summary of the method: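 The readout is membrane depolarisation from a cAMP-sensing CNG channel, detected with a potential dye at ex 535/em 590. Cells were HEK293-derived (endogenous PDE-IV) at 1000 cells/well, titrated up to 22.9 uM final.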

[9] = target: Dual specificity protein kinase CLK4 (Homo sapiens) (UniProt Q9HAZ1); assay: qHTS Assay for Inhibitors of CDC-like Kinase 4 (Kinase-Glo Assay) (AID 1770); details: recombinant Clk4, Kinase-Glo ATP depletion luminescence; series mostly up to 66.7 µM; note: % is set by controls: 0 for no effect and ±100 for the full control effect; nearly all actives have a fitted effect of over 65% in size
Summary of the method: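 Inhibition was judged from remaining ATP, measured by Ultra-Glo luciferase bioluminescence after Clk4 (25 nM) had acted on RS peptide at 1 uM ATP for 4.5 hours, room temperature.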

[10] = target: Dual specificity protein kinase CLK4 (Homo sapiens) (UniProt Q9HAZ1); assay: qHTS Assay for Inhibitors of CDC-like Kinase 4 (ADP-Glo Assay) (AID 1771); details: recombinant CLK4, ADP-Glo luminescence; series mostly up to 80 µM; note: % is set by controls: 0 for no effect and ±100 for the full control effect; nearly all actives have a fitted effect of over 70% in size
Summary of the method: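 In this ADP-Glo format, 1 uM ATP and 100 uM RS peptide served as substrates for 25 nM Clk4 in Mg2+/EGTA/DTT/Triton buffer; reactions ran 1 hr at room temperature before luminescent ADP quantification.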

[11] = target: Dual specificity protein kinase CLK4 (Homo sapiens) (UniProt Q9HAZ1); assay: qHTS Assay for Inhibitors of CDC-like Kinase 4 (ADP-FP Assay) (AID 1795); details: Transcreener ADP fluorescence polarization; series mostly up to 50 µM;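 note: recombinant human CLK4 phosphorylating RS repeat peptide at 1 µM ATP; % is set by controls: 0 for no effect and ±100 for the full control effect; nearly all actives have a fitted effect of over 60% in size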
Summary of the method: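 Inhibition of ADP formation by 6.25 nM Clk4 is measured using 1 uM ATP and 100 uM RS repeat peptide over one hour. Produced ADP displaces a fluorescent tracer from antibody, lowering polarization.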

[12] = target: Ubiquitin carboxyl-terminal hydrolase 1 (Homo sapiens) (UniProt O94782); assay: Inhibitors of USP1/UAF1: Pilot qHTS (AID 504865); details: purified USP1/UAF1, Ub-rhodamine cleavage fluorescence; series mostly up to 54.9 µM;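 note: rhodamine fluorescence freed from ubiquitin-rhodamine substrate followed over time; top concentration of the series differs between compounds; % is set by controls: 0 for no effect and ±100 for the full control effect; nearly all actives have a fitted effect of over 35% in size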
Summary of the method: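 Kinetic fluorescence assay: 1nM USP1/UAF1, 15 min compound preincubation, then 150nM Ub-Rho; 480/540 nm.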

[13] = Counterscreen qHTS for small molecule stabilizers of the endoplasmic reticulum resident proteome: GLuc-NoTag assay (AID 1508627); details: Gaussia luciferase NoTag secretion counterscreen, luminescence, thapsigargin 100 nM for final 4 h; series mostly up to 76.4 µM;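 note: SH-SY5Y cells given compound then 100 nM thapsigargin to empty ER calcium; 0% = thapsigargin alone and -100% = DMSO vehicle control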
Summary of the method: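 Counterscreen line: SH-SY5Y-GLuc-NoTag cells, treated with compound 19 hr before a 4 hr, 100 nM thapsigargin calcium depletion. Secreted Gaussia luciferase in the medium was measured by luminescence after coelenterazine was added (0.07x final), with cells unlysed.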

[14] = Confirmatory qHTS for small molecule stabilizers of the endoplasmic reticulum resident proteome: Secreted ER Calcium Modulated Protein (SERCaMP) assay (AID 1508628); details: SERCaMP secreted luciferase ER calcium/proteostasis reporter; series mostly up to 76.3 µM; note: nearly all actives have a fitted effect of over 40% in size; note: potency is the fitted concentration of half-maximal effect
Summary of the method: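 GLuc-SERCaMP-expressing SH-SY5Y cells, pretreated 16 h with compound, are challenged with thapsigargin to empty ER calcium stores; after 4 h, coelenterazine is added directly to the medium and luminescence is imaged.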

[15] = target: Cytochrome P450 1A2 (Homo sapiens) (UniProt P05177); assay: p450-cyp1a2 (AID 410; calls by dose curve; note: potency is the fitted concentration of half-maximal effect;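 for activity change, negative = inhibition: -100% = full effect of reference inhibitor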); details: recombinant CYP1A2, luciferin-ME demethylation, luminescence; series mostly up to 57 µM
Summary of the method: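 Read-out is luminescence from luciferin produced by CYP1A2 demethylation of Luciferin-ME (100uM, at Km). Detection reagent stopped the 60 min NADPH-dependent reaction; signals were normalized to 57 uM furafylline.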

[16] = Cell Viability qHTS for small molecule stabilizers of the endoplasmic reticulum resident proteome (AID 1508629); details: cell viability counter-screen, 100 nM thapsigargin for final 4 h
[17] = target: Cytochrome P450 3A4 (Homo sapiens) (UniProt P08684); assay: qHTS Assay for Activators of Cytochrome P450 3A4 (AID 885); details: recombinant CYP3A4, Luciferin-PPXE luminescence, 60 min; series mostly up to 57.1 µM; note: nearly all actives have a fitted effect of over 65% in size
Summary of the method: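 Activators are scored by enhanced luminescence from CYP3A4 conversion of luciferin-PPXE (25uM, equal to KM) to luciferin, after 60 min at RT with an NADPH-regenerating system.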

[18] = Confirmation and Secondary Assay for Modulators of Hemoglobin Beta Chain Splicing at IVS2 654 locus (AID 910); details: HeLa EGFP-654 splicing reporter, GFP fluorescence, 48 h; series mostly up to 38.3 µM;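 note: HeLa cells stably carrying EGFP split by mutant beta-globin IVS2-654 intron; per-well total GFP intensity by laser scanning cytometry after 2-day treatment; % of control where 0% means no effect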
Summary of the method: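 Readout: per-well total peak green fluorescence (488 nm ex, 500–520 nm em) from objects 5–250 µm, reflecting correct splicing of an EGFP-654 reporter. Compounds were applied for 2 days at 37 °C to overnight-plated HeLa EGFP-654 cells; controls were DMSO and 500 nM IVS2-654 PNA.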

[19] = qHTS Assay for Lipid Storage Modulators (AID 1519; calls by dose curve); details: Drosophila S3 cells, BODIPY lipid droplet/cell ratio, laser cytometry, cells loaded with oleic acid
Summary of the method: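 Cells seeded at 5,000 per well were treated with compounds over a concentration series and loaded with oleic acid (400 uM, as added). Lipid droplet fluorescence (488 nm excitation, 500-530 nm channel) was read by laser-scanning cytometry and normalized to 20 uM Triacsin C.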

[20] = target: Cytochrome P450 3A4 (Homo sapiens) (UniProt P08684); assay: qHTS Assay for Inhibitors and Substrates of Cytochrome P450 3A4 (AID 884); details: recombinant CYP3A4, Luciferin-PPXE luminescence; series mostly up to 57.1 µM; note: potency is the fitted concentration of half-maximal effect; nearly all actives have a fitted effect of over 50% in size
Summary of the method: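 Luminescent readout of luciferin produced by CYP3A4 (20 nM) dealkylation of Luciferin-PPXE, 25 uM (its KM). NADPH-driven reaction ran 60 min at RT after 10 min compound preincubation; data scaled to 57 uM ketoconazole as 100% inhibition.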

Sequence of Dual specificity protein kinase CLK4 (Homo sapiens) (Q9HAZ1 whole entry, looked up): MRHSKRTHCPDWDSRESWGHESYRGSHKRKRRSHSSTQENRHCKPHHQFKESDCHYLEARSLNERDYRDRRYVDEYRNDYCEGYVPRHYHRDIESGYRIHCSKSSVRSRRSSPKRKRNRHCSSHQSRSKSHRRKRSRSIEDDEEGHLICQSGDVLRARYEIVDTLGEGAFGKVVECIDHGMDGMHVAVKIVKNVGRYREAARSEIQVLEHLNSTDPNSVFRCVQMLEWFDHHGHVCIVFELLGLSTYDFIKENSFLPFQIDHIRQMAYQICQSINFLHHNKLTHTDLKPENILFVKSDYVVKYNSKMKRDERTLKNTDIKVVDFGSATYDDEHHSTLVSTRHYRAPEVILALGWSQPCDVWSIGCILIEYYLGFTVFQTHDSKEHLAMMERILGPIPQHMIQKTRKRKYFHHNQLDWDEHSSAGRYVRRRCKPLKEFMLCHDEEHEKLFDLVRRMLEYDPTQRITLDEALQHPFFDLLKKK
Sequence of Ubiquitin carboxyl-terminal hydrolase 1 (Homo sapiens) (O94782 whole entry, looked up): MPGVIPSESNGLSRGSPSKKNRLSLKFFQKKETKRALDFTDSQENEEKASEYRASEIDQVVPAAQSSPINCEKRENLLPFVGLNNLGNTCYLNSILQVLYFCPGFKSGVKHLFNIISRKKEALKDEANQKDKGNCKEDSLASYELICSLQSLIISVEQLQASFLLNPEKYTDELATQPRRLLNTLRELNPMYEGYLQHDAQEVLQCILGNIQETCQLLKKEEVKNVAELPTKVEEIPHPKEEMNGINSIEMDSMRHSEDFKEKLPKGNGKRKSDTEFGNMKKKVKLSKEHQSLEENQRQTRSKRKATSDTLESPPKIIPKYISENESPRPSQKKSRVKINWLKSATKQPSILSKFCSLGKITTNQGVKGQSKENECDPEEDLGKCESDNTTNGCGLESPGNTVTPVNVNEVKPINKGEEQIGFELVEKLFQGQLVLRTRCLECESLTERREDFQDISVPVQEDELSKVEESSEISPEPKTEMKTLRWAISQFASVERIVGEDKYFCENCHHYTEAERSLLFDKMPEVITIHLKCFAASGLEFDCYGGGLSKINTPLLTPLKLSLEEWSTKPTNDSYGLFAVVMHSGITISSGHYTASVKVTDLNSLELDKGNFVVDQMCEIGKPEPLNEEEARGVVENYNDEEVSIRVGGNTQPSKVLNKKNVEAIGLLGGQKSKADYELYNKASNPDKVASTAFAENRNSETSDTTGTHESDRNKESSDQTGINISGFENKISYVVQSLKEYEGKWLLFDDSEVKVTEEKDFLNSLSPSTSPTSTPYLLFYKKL
Sequence of Glucocorticoid receptor (Homo sapiens) (P04150 whole entry, looked up, the tested form may be a part): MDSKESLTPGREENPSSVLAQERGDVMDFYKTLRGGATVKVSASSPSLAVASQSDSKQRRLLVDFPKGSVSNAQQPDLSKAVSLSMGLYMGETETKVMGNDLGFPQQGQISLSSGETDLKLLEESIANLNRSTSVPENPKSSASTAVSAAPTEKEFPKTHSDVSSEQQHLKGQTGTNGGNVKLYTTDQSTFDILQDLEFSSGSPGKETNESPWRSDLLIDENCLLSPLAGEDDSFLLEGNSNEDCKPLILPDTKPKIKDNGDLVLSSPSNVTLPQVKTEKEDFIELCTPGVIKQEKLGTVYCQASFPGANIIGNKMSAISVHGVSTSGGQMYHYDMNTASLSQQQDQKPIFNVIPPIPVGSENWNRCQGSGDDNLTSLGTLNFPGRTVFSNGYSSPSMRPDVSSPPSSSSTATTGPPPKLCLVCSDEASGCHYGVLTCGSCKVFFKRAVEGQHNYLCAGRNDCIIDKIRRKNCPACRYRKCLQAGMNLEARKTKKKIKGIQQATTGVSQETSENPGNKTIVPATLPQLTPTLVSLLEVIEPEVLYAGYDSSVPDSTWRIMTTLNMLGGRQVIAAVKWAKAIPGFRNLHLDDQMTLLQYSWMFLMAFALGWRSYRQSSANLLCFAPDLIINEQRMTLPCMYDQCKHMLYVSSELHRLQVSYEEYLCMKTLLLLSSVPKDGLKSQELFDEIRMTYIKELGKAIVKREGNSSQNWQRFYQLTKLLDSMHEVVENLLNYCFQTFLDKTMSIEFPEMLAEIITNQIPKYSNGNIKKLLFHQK
Sequence of Cytochrome P450 1A2 (Homo sapiens) (P05177 whole entry, looked up): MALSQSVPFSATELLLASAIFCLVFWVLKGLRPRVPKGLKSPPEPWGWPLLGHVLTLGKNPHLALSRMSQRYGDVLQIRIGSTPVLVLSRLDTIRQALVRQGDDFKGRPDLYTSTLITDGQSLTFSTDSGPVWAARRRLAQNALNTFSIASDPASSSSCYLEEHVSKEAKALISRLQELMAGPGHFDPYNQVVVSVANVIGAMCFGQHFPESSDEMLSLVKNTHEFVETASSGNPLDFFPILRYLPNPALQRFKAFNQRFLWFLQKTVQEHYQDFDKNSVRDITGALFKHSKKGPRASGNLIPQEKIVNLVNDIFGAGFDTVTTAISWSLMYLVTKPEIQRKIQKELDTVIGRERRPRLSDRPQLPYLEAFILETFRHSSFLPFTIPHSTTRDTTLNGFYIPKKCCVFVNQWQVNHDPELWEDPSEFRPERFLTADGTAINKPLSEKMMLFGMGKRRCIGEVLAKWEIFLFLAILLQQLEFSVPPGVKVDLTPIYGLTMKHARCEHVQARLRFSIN
Sequence of Cytochrome P450 3A4 (Homo sapiens) (P08684 whole entry, looked up): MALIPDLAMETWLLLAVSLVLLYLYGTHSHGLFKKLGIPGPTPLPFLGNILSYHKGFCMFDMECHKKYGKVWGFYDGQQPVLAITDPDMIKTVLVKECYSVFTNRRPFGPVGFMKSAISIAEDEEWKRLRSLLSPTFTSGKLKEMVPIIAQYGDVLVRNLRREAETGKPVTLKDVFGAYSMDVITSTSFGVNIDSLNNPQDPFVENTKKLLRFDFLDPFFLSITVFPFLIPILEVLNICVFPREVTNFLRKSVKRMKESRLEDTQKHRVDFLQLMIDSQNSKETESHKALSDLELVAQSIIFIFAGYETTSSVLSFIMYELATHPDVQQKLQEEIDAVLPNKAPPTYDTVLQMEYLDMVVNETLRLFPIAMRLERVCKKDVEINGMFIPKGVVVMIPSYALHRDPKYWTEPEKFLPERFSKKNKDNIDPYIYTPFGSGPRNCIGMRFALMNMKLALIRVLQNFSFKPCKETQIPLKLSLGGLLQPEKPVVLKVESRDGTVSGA
Sequence of Lysosomal acid glucosylceramidase (Homo sapiens) (P04062 whole entry, looked up): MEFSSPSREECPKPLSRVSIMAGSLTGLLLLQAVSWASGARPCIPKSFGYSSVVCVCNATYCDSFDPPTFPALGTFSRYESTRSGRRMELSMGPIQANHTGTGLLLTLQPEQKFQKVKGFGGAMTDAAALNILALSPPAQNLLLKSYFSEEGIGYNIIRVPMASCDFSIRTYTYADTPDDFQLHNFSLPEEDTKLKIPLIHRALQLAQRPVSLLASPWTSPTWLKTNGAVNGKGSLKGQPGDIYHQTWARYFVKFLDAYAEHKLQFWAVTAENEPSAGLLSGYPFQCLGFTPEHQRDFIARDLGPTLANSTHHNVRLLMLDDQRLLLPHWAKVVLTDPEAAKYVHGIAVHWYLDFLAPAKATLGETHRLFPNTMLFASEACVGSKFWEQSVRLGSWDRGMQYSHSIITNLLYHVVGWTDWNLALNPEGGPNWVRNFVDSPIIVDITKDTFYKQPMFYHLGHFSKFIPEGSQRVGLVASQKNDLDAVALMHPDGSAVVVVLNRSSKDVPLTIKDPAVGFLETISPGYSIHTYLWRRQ
Sequence of 3',5'-cyclic-AMP phosphodiesterase 4B (Homo sapiens) (Q07343 whole entry, looked up): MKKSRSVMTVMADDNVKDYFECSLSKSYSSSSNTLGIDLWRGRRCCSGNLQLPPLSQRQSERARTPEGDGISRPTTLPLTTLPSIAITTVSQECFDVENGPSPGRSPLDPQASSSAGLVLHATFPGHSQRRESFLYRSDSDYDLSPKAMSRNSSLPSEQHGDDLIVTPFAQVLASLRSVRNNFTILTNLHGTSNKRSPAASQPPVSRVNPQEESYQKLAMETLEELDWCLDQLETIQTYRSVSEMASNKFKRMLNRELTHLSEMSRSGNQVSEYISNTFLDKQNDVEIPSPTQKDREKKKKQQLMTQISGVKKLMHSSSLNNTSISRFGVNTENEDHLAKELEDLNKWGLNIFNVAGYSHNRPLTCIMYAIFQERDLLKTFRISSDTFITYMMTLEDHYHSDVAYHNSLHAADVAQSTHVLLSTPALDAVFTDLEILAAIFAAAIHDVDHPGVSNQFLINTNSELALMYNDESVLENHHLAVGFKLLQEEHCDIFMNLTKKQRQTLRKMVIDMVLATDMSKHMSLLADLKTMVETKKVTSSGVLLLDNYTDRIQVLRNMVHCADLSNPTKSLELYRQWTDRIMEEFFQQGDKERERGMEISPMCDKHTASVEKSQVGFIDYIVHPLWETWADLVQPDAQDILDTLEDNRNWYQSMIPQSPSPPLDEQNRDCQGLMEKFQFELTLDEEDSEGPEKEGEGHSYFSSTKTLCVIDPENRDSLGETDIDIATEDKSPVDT

Cc1nc2cnc(N3CCNCC3)nc2n(CCc2ccccc2)c1=O
Potency [1]: > 11.4 µM (inactive) | activity change, negative = inhibition [2]: -1.97% (inactive) | activity change, negative = inhibition [3]: -13.2% (inactive) | activity, negative = inhibition [4]: -13.8% (inactive) | Potency [5]: > 9.22 µM (inactive) | Potency [6]: > 46 µM (inactive) | outcome [7]: inactive | Potency [8]: inactive | Potency [9]: inactive | Potency [10]: inactive | Potency [11]: inactive | Potency [12]: inactive | Potency [13]: inactive | Potency [14]: 31.6 µM (active)

COCCn1c(=O)c(-c2ccc(OC)cc2)nc2cnc(N3CCNCC3)nc21
Potency [1]: > 11.4 µM (inactive) | Potency [15]: 6.31 µM (active) | Potency [5]: > 9.22 µM (inactive) | Potency [6]: > 46 µM (inactive) | outcome [7]: inactive | Potency [8]: inactive | Potency [13]: inactive | Potency [14]: inactive

COc1ccc(-n2c(=O)cnc3cnc(N4CCNCC4)nc32)cc1
Potency [1]: > 11.4 µM (inactive) | activity change, negative = inhibition [2]: -7.32% (inactive) | Potency [15]: 12.6 µM (active) | activity change, negative = inhibition [3]: 0.78% (inactive) | activity, negative = inhibition [4]: -6.65% (inactive) | Potency [5]: > 9.22 µM (inactive) | Potency [6]: > 46 µM (inactive) | outcome [7]: inactive | Potency [8]: inactive | Potency [13]: inactive | max response [16]: 4.18% (inactive)

Clc1ccccc1-c1nc(N2CCNCC2)c2ccccc2n1
Potency [1]: > 11.4 µM (inactive) | activity change, negative = inhibition [2]: -2.1% (inactive) | Potency [15]: 2.51 µM (active) | activity change, negative = inhibition [3]: -0.528% (inactive) | activity, negative = inhibition [4]: 9.64% (inactive) | Potency [5]: > 46 µM (inactive) | Potency [6]: > 46 µM (inactive) | outcome [7]: inactive | Potency [8]: inactive | Potency [17]: inactive | outcome [18]: inactive | activity change, negative = inhibition ([19]; at 57.5 µM (top of the series)): 3.77% (inactive) | max response ([19]; measured here: cell count channel max response): 7.62% | max response ([19]; measured here: lipid channel max response): 12% | Potency [12]: inactive | Potency [13]: inactive | Potency [14]: 12.6 µM (active)

CCCCCCCCCCCCc1ccccc1O
Potency [13]: inactive | max response [16]: 11.8% (inactive)

COc1ccc(CNc2ncnc3ccc(-c4ccccc4OC)cc23)c(OC)c1
Potency [1]: > 11.4 µM (inactive) | activity change, negative = inhibition [2]: -4.21% (inactive) | Potency [15]: 3.16 µM (active) | activity change, negative = inhibition [3]: -17.9% (inactive) | activity, negative = inhibition [4]: -2.99% (inactive) | Potency [5]: > 46 µM (inactive) | Potency [6]: > 46 µM (inactive) | outcome [7]: inactive | Potency [20]: 2 µM (active) | Potency [17]: inactive | Potency [11]: inactive | Potency [12]: inactive | Potency [13]: inactive | Potency [14]: 22.4 µM (active)

CN1CCN(c2ncc3nc(CCc4ccccc4)c(=O)n(Cc4ccc(F)cc4)c3n2)CC1
Potency [1]: > 11.4 µM (inactive) | activity change, negative = inhibition [2]: 4.85% (inactive) | Potency [15]: inactive | activity change, negative = inhibition [3]: -12.2% (inactive) | activity, negative = inhibition [4]: -1.54% (inactive) | Potency [5]: > 9.22 µM (inactive) | Potency [6]: > 46 µM (inactive) | outcome [7]: inactive | Potency [20]: 5.01 µM (active) | Potency [17]: inactive | Potency [13]: inactive | Potency [14]: 25.1 µM (active)

O=C(c1ccco1)N1CCC[C@@]2(CCN(c3ccncc3)C2)C1
Potency [1]: > 11.4 µM (inactive) | activity change, negative = inhibition [2]: 0.424% (inactive) | Potency [15]: 12.6 µM (active) | activity, negative = inhibition [4]: 1.83% (inactive) | Potency [6]: > 46 µM (inactive) | outcome [7]: inactive | Potency [8]: inactive | Potency [20]: 1.26 µM (active) | Potency [17]: inactive | Potency [13]: inactive | Potency [14]: 28.2 µM (active)
